Results filed as inconclusive are left out. Active and inactive are the calls of the source. Unless noted, calls follow the shape of the dose curve; as a rule, active = well fitted curve in the direction sought with a large enough effect in the repeat runs; inconclusive = weak or mixed curves; inactive = no such curve, though single readings can be large; an effect the other way counts as inactive or inconclusive.
Key:
[1] = qHTS assay for small molecule agonists of the p53 signaling pathway (AID 651631; calls by dose curve; also: nearly all actives have a fitted effect of over 15% in size)
Method in brief: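 Fluorescence intensity from cleaved LiveBLAzer B/G substrate (2 h, room temperature) served as the signal. Beforehand, HCT-116 reporter cells bearing p53 response elements were treated 16 h at 37 °C with DMSO-dissolved compounds.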

[2] = qHTS assay for small molecules that induce genotoxicity in human embryonic kidney cells expressing luciferase-tagged ATAD5 (AID 651632); also: nearly all actives have a fitted effect of over 15% in size
Method in brief: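 Genotoxicity read-out via ATAD5-luciferase: HEK293T cells, 16 hr compound incubation at 37C, Amplite detection.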

[3] = qHTS assay for small molecule agonists of the p53 signaling pathway - cell viability (AID 651633; calls by dose curve;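 also: p53RE-bla HCT reporter cells with a stable beta-lactamase p53 reporter; nearly all actives have a fitted effect of over 30% in size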)
Method in brief: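 Viability counter-read: CellTiter-Glo luminescence (30 min, room temperature) in the same p53RE-bla plates. These plates had been exposed to compounds for 16 h at 37 C.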

[4] = qHTS assay for small molecules that induce genotoxicity in human embryonic kidney cells expressing luciferase-tagged ATAD5 - cell viability (AID 651634; calls by dose curve; also: nearly all actives have a fitted effect of over 25% in size; also: potency is read from the fitted curve at half-maximal effect)
Method in brief: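 Live-cell protease activity (CellTiter-Fluor, fluorescence) indicates viability. HEK293T cells with luciferase-tagged ATAD5; 15.5 hr compound treatment at 37C.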

[5] = qHTS assay for small molecule disruptors of the mitochondrial membrane potential - cell viability (AID 720634; calls by dose curve;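 also: human HepG2 liver cancer cells; nearly all actives have a fitted effect of over 20% in size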)
Method in brief: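 Human hepatoma HepG2 cells were treated for 1 hr with test chemicals, then given m-MPI dye and CellTiter-Glo. Cell viability reflects luminescence proportional to cellular ATP.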

[6] = qHTS assay to test for compound auto fluorescence at 590 nm (red) in HepG2 cells (AID 720674)
Method in brief: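 We screened compounds on adherent HepG2 cells, incubating them for an hour at 37 C in 5% CO2 before reading emission at 590 nm under 540 nm excitation; values reflect equivalence to Rose Bengal sodium fluorescence.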

[7] = qHTS assay to test for compound auto fluorescence at 535 nm (green) in HepG2 cells (AID 720675)
[8] = qHTS assay to test for compound auto fluorescence at 460 nm (blue) in HEK293 cells (AID 720678)
Method in brief: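 Intrinsic compound fluorescence is recorded in live HEK293 cultures after overnight incubation at 37C, 5% CO2, using excitation 405 nm and emission 460 nm. Values are referenced to triamterene.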

[9] = qHTS assay to test for compound auto fluorescence at 590 nm (red) in HEK293 cells (AID 720679)
Method in brief: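 Red autofluorescence, HEK293 cells: 2,000 cells/well; attach 4-5 hr 37C; add 23 nL cpd or DMSO; incubate o/n 37C 5% CO2; read Ex540/Em590; Rose Bengal sodium reference.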

[10] = qHTS assay to test for compound auto fluorescence at 535 nm (green) in HEK293 cells (AID 720680)
[11] = qHTS assay to test for compound auto fluorescence at 460 nm (blue) in HEK293 cell free culture (AID 720681)
Method in brief: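 Blue fluorescence (Ex 405/Em 460 nm, triamterene-equivalent) was read immediately after pin transfer of compound or DMSO into medium (DMEM, 10% FBS) without cells.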

[12] = qHTS assay to test for compound auto fluorescence at 535 nm (green) in HEK293 cell free culture (AID 720682)
Method in brief: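 Intrinsic compound fluorescence is measured in culture medium containing 10% FBS, with excitation at 485 nm and detection at 535 nm, referenced to fluorescein.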

[13] = qHTS assay to test for compound auto fluorescence at 590 nm (red) in HEK293 cell free culture (AID 720683)
Method in brief: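 Red-channel autofluorescence of compounds in culture medium (DMEM, 10% FBS), no cells, measured at 540/590 nm. Rose Bengal sodium is the reference fluorophore for equivalence.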

[14] = qHTS assay to test for compound auto fluorescence at 460 nm (blue) in HepG2 cell free culture (AID 720685)
Method in brief: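 Compound (23 nL) or DMSO pinned into cell-free MEM with 10% FBS; blue fluorescence read at 405/460 nm excitation/emission, expressed as auto-fluorescence equivalency to triamterene.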

[15] = qHTS assay to test for compound auto fluorescence at 535 nm (green) in HepG2 cell free culture (AID 720686)
[16] = qHTS assay to test for compound auto fluorescence at 460 nm (blue) in HepG2 cells (AID 720687)
Method in brief: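 Blue-channel autofluorescence (Ex/Em 405/460 nm, triamterene-equivalent) was measured after 1 hr compound exposure at 37 C, 5% CO2. Cells were HepG2, plated overnight at 37 C in MEM plus 10% FBS.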

[17] = target: Glucocorticoid receptor (Homo sapiens) (UniProt P04150); assay: qHTS assay to identify small molecule agonists of the glucocorticoid receptor (GR) signaling pathway (AID 720691; active = well fitted activation curve with a large enough effect in the signal ratio in the repeat runs, not every such curve was filed as active; the % refers to the signal ratio); conditions: GR-bla HeLa, beta-lactamase reporter ratio, 18 h; activation: at 62.4 µM (top of the series)
Method in brief: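 Beta-lactamase reporter activity, read as fluorescence intensity, was measured in GR-bla HeLa cells exposed to compounds for 18 h at 37 C and then loaded with LiveBLAzer B/G FRET substrate for 2 h at room temperature.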

[18] = target: Glucocorticoid receptor (Homo sapiens) (UniProt P04150); assay: qHTS assay to identify small molecule antagonists of the glucocorticoid receptor (GR) signaling pathway (AID 720692; active = well fitted inhibition curve with a large enough effect in the signal ratio in the repeat runs, not every such curve was filed as active; the % refers to the signal ratio)
Method in brief: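 Fluorescence from cleaved LiveBLAzer B/G FRET substrate reports GRE-driven beta-lactamase in HeLa cells; compounds are tested against 5 nM dexamethasone (final) over 18 h at 37 C, substrate incubation 2 h at room temperature.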

[19] = qHTS assay to test for compound auto fluorescence at 590 nm (red) in HepG2 cell free culture (AID 720684)
Method in brief: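 Plate contents were MEM with 10% FBS plus test compound or DMSO, no cells. Fluorescence was recorded with 540 nm excitation and 590 nm emission.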

[20] = qHTS assay for small molecule disruptors of the mitochondrial membrane potential (AID 720635); also: potency is read from the fitted curve at half-maximal effect
Method in brief: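 Mitochondrial membrane potential tracked with Mito-MPS dye, red aggregates (ex 540/em 590 nm) against green monomers (ex 490/em 535 nm). Compound treatment 1 hr at 37C, dye 30 min in HepG2.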

Measured: Potency

Glucocorticoid receptor (Homo sapiens), sequence (P04150 whole entry, looked up): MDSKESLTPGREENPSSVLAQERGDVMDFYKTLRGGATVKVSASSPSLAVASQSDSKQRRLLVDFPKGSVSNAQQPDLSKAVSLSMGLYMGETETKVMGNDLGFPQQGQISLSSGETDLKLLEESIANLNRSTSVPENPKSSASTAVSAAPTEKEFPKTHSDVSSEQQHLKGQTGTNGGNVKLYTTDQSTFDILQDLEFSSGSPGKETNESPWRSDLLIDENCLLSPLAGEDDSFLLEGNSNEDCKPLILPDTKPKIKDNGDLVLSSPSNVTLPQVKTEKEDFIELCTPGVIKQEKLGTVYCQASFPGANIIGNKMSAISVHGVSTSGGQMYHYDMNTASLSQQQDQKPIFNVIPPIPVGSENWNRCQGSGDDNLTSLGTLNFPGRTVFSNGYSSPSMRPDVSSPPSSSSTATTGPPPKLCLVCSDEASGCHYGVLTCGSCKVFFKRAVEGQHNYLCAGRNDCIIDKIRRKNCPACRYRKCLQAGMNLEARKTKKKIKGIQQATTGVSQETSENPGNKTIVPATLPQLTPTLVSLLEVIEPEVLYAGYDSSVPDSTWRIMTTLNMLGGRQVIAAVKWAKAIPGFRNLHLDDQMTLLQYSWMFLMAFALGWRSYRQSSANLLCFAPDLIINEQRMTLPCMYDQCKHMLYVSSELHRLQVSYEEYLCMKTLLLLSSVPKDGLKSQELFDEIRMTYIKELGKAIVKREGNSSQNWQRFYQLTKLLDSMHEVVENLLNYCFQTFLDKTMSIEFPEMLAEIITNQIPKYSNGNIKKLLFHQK

O=C(O)c1cccc(/C=C2/C[C@@H]3[C@@H](/C=C/[C@@H](O)C4CCCCC4)[C@H](O)C[C@@H]3O2)c1
inactive: [1] | [2] | [3] | [4] | [5] | [6] | [7] | [8] | [9] | [10] | [11] | [12] | [13] | [14] | [15] | [16] | [17] | [18]

O=C1N=C2SCCN2C(=O)C1Cc1ccc(Cl)cc1 (stereo unspecified)
inactive: [1] | [2] | [3] | [4] | [5] | [6] | [7] | [8] | [10] | [11] | [12] | [13] | [19] | [14] | [15] | [16] | [17] | [18]

CN1c2c(nc(N)[nH]c2=O)NCC1CNc1ccc(C(=O)NC(CCC(=O)O)C(=O)O)cc1 (stereo unspecified)
inactive: [1] | [2] | [3] | [4] | [5] | [6] | [7] | [8] | [9] | [10] | [11] | [12] | [13] | [19] | [14] | [15] | [16] | [17] | [18]

CC(=O)O[C@H]1C[C@@]2(C)[C@@H](C[C@@H](O)[C@H]3[C@@]4(C)CC[C@@H](O)[C@@H](C)[C@@H]4CC[C@@]32C)/C1=C(\CCC=C(C)C)C(=O)O
inactive: [1] | [2] | [3] | [4] | [5] | [6] | [7] | [8] | [9] | [10] | [11] | [12] | [13] | [19] | [14] | [15] | [16] | [17] | [18]

Cc1cccc(C)c1NC(=O)NC1=CCCN1C
inactive: [1] | [2] | [3] | [4] | [5] | [6] | [7] | [8] | [9] | [10] | [11] | [12] | [19] | [14] | [15] | [16] | [17] | [18]

Cn1cc(NC(=O)c2cc(NC(=O)c3cc(NC=O)cn3C)cn2C)cc1C(=O)NCCC(=N)N
inactive: [1] | [2] | [3] | [4] | [5] | [6] | [7] | [8] | [9] | [10] | [11] | [12] | [13] | [19] | [15] | [16]

CC(=O)N[C@@H]1C(O[C@H]2O[C@H](C(=O)O)C(O)[C@H](O)[C@H]2O)[C@H](O)[C@@H](CO)O[C@H]1O[C@@H]1C(C(=O)O)O[C@@H](O[C@H]2[C@H](O)[C@@H](CO)OC(O)[C@@H]2NC(C)=O)[C@H](O)[C@H]1O (stereo partly specified)
inactive: [1] | [2] | [3] | [4] | [5] | [6] | [7] | [8] | [9] | [10] | [11] | [12] | [13] | [19] | [14] | [15] | [16] | [17] | [18]

CC(=O)c1ccc2c(c1)N(CCCN1CCN(CCO)CC1)c1ccccc1S2
inactive: [1] | [2] | [3] | [5] | [6] | [7] | [8] | [9] | [10] | [11] | [12] | [13] | [19] | [14] | [15] | [16] | [17] | [18]

NC(=S)N=Nc1ccc(NN=C(N)N)cc1
active: [4] 26.6 µM | [20] 2.98 µM
inactive: [1] | [2] | [5] | [6] | [7] | [8] | [10] | [11] | [12] | [13] | [19] | [14] | [15] | [16]

c1ccc2c(CCC3CCNCC3)c[nH]c2c1
inactive: [1] | [2] | [3] | [4] | [6] | [7] | [8] | [9] | [10] | [11] | [12] | [13] | [19] | [14] | [15] | [16] | [17] | [18]

CN1c2cc(O)c(N=NC(N)=O)cc2CC1S(=O)(=O)O (stereo unspecified)
inactive: [1] | [2] | [3] | [5] | [6] | [7] | [8] | [9] | [10] | [11] | [12] | [13] | [19] | [14] | [15] | [16]

CNc1cc(OC)c(C(=O)N[C@H]2CCN(Cc3ccccc3)[C@H]2C)cc1Cl
inactive: [1] | [2] | [3] | [5] | [6] | [7] | [8] | [9] | [10] | [11] | [12] | [13] | [19] | [14] | [15] | [16] | [17] | [18]

CCC(C)C(C(=O)OCC[N+](C)(CC)CC)c1ccccc1 (stereo unspecified)
inactive: [1] | [3] | [4] | [5] | [20] | [6] | [7] | [8] | [9] | [10] | [11] | [12] | [13] | [19] | [15] | [16] | [17] | [18]

From PubChem BioAssay (Tox21)
